Experimental data reported in PubChem BioAssay (EPA / NIEHS).
Active and inactive are the calls of the source. Rule for the calls: active = hit-call score of the fitted dose curve at least 0.9, where 1 is the maximum; inactive = score below 0.9.

read-out: Interleukin-1 alpha (IL1a), IL1A (gene 3552); experiment: BSK_BF4T_IL1a: BioMAP Diversity Plus: BF4T Assay for Interleukin-1 alpha (IL1a) Biomarker Activity (AID 2284264); settings: primary human bronchial epithelial cells with fibroblasts
Description: BSK_BF4T is a cell-based, multiplexed-readout assay that uses bronchial epithelial cells and dermal fibroblasts, a human vascular primary cell, with measurements taken at 24 hours after chemical dosing in a microplate: 96-well plate.BSK_BF4T_IL1a is an assay component measured in the BSK_BF4T assay. It measures IL-1a antibody related to regulation of gene expression using ELISA technology.Data from the assay component BSK_BF4T_IL1a was analyzed at the endpoint, BSK_BF4T_IL1a, in the positive analysis fitting direction relative to DMSO as the negative control and baseline of activity. Using a type of binding reporter, gain or loss-of-signal activity can be used to understand protein changes. To generalize the intended target to other relatable targets, this assay endpoint is annotated to the 'cytokine' intended target family, where the subfamily is 'interleukins'.
The levels of cell surface (or secreted, indicated by the prefix "s") biomarker endpoints were measured by ELISA. Overt cytotoxicity to cells in confluent adherent cultures (all systems other than the BT system) was assessed by measuring total protein levels using sulforhodamine B (SRB) staining in parallel cultures at the time of biomarker measurements, indicated as SRB endpoints. For proliferation assays for adherent cell types, individual cell types are cultured at sub-confluence and relative cell numbers quantified by SRB staining at time points optimized for each system (48 h: 3C and CASM3C systems; 72 h: BT and HDF3CGF systems; 96 h: SAg system). SRB was performed by staining cells with 0.1% SRB after fixation with 10% TCA and reading wells at 560 nm.Viability and proliferation of PBMC (T cells) was quantified by Alamar Blue reduction for the SAg and BT systems. For PBMC viability (referred to as PBMC Cytotoxicity within the assay endpoint names), cells were plated (75,000/well in a 96-well plate) and then chemical samples added for 1 h before addition of activators, SEB and TSST-1 (20 ng/mL final concentration each). Cells were incubated for 90 h. Then, Alamar Blue (20 uL/well) (Invitrogen, Cat DAL1100) was added for 6 h, and the plates were read with a fluorescence microplate reader at 546/580 nm (excitation/emission). For PBMC proliferation, cells were plated and activated as above but incubated for only 16 h prior to addition of Alamar Blue. Plates were read after 6 h.

Row | SMILES | outcome
1 | OCCC(F)(F)C(F)(F)C(F)(F)C(F)(F)F | inactive
2 | O=C(Cl)C(F)(F)C(F)(F)C(F)(F)C(=O)Cl | inactive
3 | FC(F)=C(F)C(F)(F)C(F)(F)C(F)(F)C(F)(F)C(F)(F)C(F)(F)F | inactive
4 | C[Si](C)(C)C(F)(F)C(F)(F)C(F)(F)F | inactive
5 | FC(F)(F)C(F)(F)C(F)(F)C(F)(F)C(F)(F)C(F)(F)I | inactive
6 | NCC(F)(F)C(F)(F)C(F)(F)C(F)(F)F | inactive
7 | FC(F)C(F)(F)COCC1CO1 (stereo not given) | inactive
8 | FC(F)(F)COC(OCC(F)(F)F)OCC(F)(F)F | inactive
9 | OC(O)(C(F)C(O)(O)C(F)(F)F)C(F)(F)F | inactive
10 | O=S(=O)(O)CCC(F)(F)C(F)(F)C(F)(F)C(F)(F)C(F)(F)C(F)(F)F | inactive
